From PubChem BioAssay (EPA / NIEHS)
Values joined by “and” are separate entries in the source; they are usually repeats but may differ in a detail not shown here. Equal entries are not always repeated. Inconclusive results are not listed. A structure can be active in one record and inactive in another. Active and inactive are the calls of the source. Rule for the calls: active = hit-call score of the fitted dose curve at least 0.9, where 1 is the maximum; inconclusive = response in the unintended direction; inactive = score below 0.9.

target: zebrafish Thyroid Hormone Receptor beta (TRb), thrb (gene 30607) (UniProt Q9PVE4); assay: ATG_zfTRb_XSP2: Attagene TRANS-FACTORIAL Multi-Species (XSP1) HepG2 Assay for zebrafish Thyroid Hormone Receptor beta (TRb) (AID 2283836);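 for AC50: potency for induction of reporter signal above DMSO so agonist direction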
Protocol: (§1) ATG_XSP2_multi-species_TRANS is a cell-based, multiplexed assay created by modifying the existing Attagene TRANS-FACTORIAL system to include a panel of nuclear receptors from some or all the following species: human (Homo sapiens), mouse (Mus musculus), frog (Xenopus laevis), zebrafish (Danio rerio), chicken (Gallus gallus), and turtle (Chrysemys picta). The ECOTOX-FACTORIAL format uses HepG2, a human liver cell line, with measurements taken at 24 hours after chemical dosing in a 24-well plate. Xsp2 included 3 nM 6-alpha-fluorotestosterone and 1.5 nM norgestrel to stimulate the androgen receptor.ATG_zfTRb_XSP2 is one of 29 assay components measured or calculated from the ATG_XSP2_multi-species_TRANS assay. It is designed to make measurements of mRNA induction, a form of inducible reporter, as detected with fluorescence intensity signals by Reverse transcription polymerase chain reaction (RT-PCR) and Capillary electrophoresis technology.The assay endpoint ATG_zfTRb_XSP2 was analyzed in the positive analysis fitting direction relative to DMSO as the negative control and baseline of activity. Using a type of inducible reporter, measures of mRNA for gain-of-signal activity can be used to understand the reporter gene at the transcription factor-level as they relate to the gene TR. Furthermore, this assay endpoint can be referred to as a primary readout, because this assay has produced multiple assay endpoints where this one serves a reporter gene function. To generalize the intended target to other relatable targets, this assay endpoint is annotated to the nuclear receptor intended target family, where the subfamily is non-steroidal.
(§2) Human liver HepG2 cells are transiently transfected with multiple reporter transcription units (MRTUs) in 6-well plates using FuGene 6 reagent (Roche; 3 ml FuGene/1 mg DNA). The MRTU constructs are regulated by a cis-regulating element (promoter). […] A major difference between the CIS and TRANS system is that in CIS activities of endogenous TFs are measured, whereas the TRANS assay evaluates changes in activities of exogenous, chimeric NR-Gal4 proteins. […] At the end of 24 hour incubation, total RNA was isolated using TriZol reagent (Invitrogen). The isolated RNA is then reverse-transcribed using oligo(dT) primer and Mo-MLV reverse transcriptase (Invitrogen) with DNAse I (Ambion) treatment for 30 min. The one-tenth of the produced cDNA was amplified by PCR using Taq DNA polymerase (Invitrogen) and two reporter sequence-specific primers. The PCR products were fluorescently labeled by primer extension with 6-arboxyfluorescein (6-FAM) 5'-labeled reporter sequence-specific primer (2 min at 95 C, 20 s at 68 C and 10 min at 72 C) and these products were digested with 5U of HpaI (New England Biolabs) for 2h at 37 C. The fragments were purified using Qiaquick PCR columns (Qiagen), analyzed on an ABI 3130xL genetic analyzer (Applied Biosystems) with peak positions identified by using a set of X-rhodamine (ROX)-labeled MapMarker1000 molecular weight standards (BioVentures). The raw capillary electrophoresis data was processed using Attagraph software (Attagene).

zebrafish Thyroid Hormone Receptor beta (TRb), thrb (gene 30607), sequence (Q9PVE4 whole entry, looked up): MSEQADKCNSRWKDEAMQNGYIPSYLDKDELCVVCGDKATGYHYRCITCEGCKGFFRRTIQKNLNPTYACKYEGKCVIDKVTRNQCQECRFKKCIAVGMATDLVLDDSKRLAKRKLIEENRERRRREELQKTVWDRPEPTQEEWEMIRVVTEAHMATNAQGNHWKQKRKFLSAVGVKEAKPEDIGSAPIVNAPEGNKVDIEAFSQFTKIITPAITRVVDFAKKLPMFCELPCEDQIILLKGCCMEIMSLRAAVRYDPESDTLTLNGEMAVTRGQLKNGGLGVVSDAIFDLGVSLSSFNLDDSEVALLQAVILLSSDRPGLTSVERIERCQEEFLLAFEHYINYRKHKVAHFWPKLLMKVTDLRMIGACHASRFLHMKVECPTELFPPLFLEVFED

Compound	outcome	AC50
O=C(Oc1ccccc1)c1ccc(O)cc1	inactive	
CN(C)C(=N)N=C(N)N	inactive	
CCCCCCCCCCCCN	inactive	
CN(CCOc1ccc(CC2SC(=O)NC2=O)cc1)c1ccccn1 (centres undefined)	inactive	
O=c1cc(-c2ccccc2)oc2cc(O)cc(O)c12	inactive	100 µM (active)

target: frog Thyroid hormone Receptor alpha (TRa), thra-a (gene 397942) (UniProt P15204); assay: ATG_frTRa_XSP2: Attagene TRANS-FACTORIAL Multi-Species (XSP2) HepG2 Assay for frog Thyroid hormone Receptor alpha (TRa) (AID 2283839);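 for AC50: AC50 reflects induction of frog TRa-driven reporter mRNA above DMSO baseline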
Protocol: as §1, with “receptor.ATG_frTRa_XSP2” for “receptor.ATG_zfTRb_XSP2”, “ATG_frTRa_XSP2” for “ATG_zfTRb_XSP2”
as §2

frog Thyroid hormone Receptor alpha (TRa), thra-a (gene 397942), sequence (P15204 whole entry, looked up): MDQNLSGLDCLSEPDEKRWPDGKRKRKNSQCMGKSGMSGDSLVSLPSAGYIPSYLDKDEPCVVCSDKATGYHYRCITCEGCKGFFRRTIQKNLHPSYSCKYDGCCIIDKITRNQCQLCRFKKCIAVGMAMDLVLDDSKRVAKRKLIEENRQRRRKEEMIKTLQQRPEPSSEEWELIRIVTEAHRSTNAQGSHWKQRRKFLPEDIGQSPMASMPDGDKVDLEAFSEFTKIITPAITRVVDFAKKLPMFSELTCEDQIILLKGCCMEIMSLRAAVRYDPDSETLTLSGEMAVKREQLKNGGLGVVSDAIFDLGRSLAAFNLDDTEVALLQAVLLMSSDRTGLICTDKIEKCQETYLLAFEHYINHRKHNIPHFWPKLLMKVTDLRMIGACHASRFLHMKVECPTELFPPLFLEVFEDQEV

Compound	AC50	outcome
O=C(Oc1ccccc1)c1ccc(O)cc1	166 µM (active)	inactive
CN(C)C(=N)N=C(N)N		inactive
CCCCCCCCCCCCN		inactive
CN(CCOc1ccc(CC2SC(=O)NC2=O)cc1)c1ccccn1 (centres undefined)		inactive
O=c1cc(-c2ccccc2)oc2cc(O)cc(O)c12	26.2 µM (active) and 1.8 µM (active)	

target: human Thyroid hormone Receptor beta (TRb), THRB (gene 7068) (UniProt P10828); assay: ATG_hTRb_XSP2: Attagene TRANS-FACTORIAL Multi-Species (XSP2) HepG2 Assay for human Thyroid hormone Receptor beta (TRb) (AID 2283840);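 note: actives raise reporter mRNA so potency reflects agonist-like gain of signal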
Protocol: as §1, with “receptor.ATG_hTRb_XSP2” for “receptor.ATG_zfTRb_XSP2”, “ATG_hTRb_XSP2” for “ATG_zfTRb_XSP2”
as §2, with “The one-tenth of the produced cDNA was amplified by PCR using Taq DNA polymerase (Invitrogen) and two reporter sequence-specific primers. The PCR products were fluorescently labeled by primer extension with 6-arboxyfluorescein (6-FAM) 5'-labeled reporter sequence-specific primer (2 min at 95 C, 20 s at 68 C and 10 min at 72 C) and these products were digested with 5U of HpaI (New England Biolabs) for 2h at 37 C.” left out, “The raw capillary electrophoresis data was processed using Attagraph software (Attagene).” left out

human Thyroid hormone Receptor beta (TRb), THRB (gene 7068), sequence (P10828 whole entry, looked up): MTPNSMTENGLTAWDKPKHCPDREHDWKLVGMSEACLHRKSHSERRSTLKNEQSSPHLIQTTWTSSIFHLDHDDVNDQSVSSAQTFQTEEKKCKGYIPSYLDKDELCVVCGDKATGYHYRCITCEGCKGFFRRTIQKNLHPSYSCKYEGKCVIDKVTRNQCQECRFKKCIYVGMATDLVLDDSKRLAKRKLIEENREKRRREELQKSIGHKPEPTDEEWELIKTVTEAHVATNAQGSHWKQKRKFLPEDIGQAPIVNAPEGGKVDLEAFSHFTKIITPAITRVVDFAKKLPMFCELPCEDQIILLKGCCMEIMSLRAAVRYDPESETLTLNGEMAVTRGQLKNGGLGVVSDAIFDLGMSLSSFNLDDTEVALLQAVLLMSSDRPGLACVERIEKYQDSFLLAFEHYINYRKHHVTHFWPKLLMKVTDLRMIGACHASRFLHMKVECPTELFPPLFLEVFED

Compound	outcome	AC50
O=C(Oc1ccccc1)c1ccc(O)cc1	inactive	
CN(C)C(=N)N=C(N)N	inactive	
O=c1cc(-c2ccccc2)oc2cc(O)cc(O)c12	inactive	100 µM (active)

test system: Sodium/Iodide Symporter (NIS), SLC5A5 (gene 6528); assay: CPHEA_Stoker_NIS_Inhibition_RAIU: CPHEA's Radioactive Iodide Uptake (RAIU) Assay for Sodium/Iodide Symporter (NIS) Inhibition, Stoker and Laws Labs (AID 2283841)
Procedure, shortened: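 Iodide uptake read as CPM of intracellular 125I (final 329 pM) after 2 h room-temperature exposure in HEPES-buffered HBSS, pH 7.4. Human NIS-expressing HEK293T cells; six concentrations 0.001–100 uM, 0.5% DMSO, normalised to DMSO wells.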

Compound	outcome	AC50
CCCCCCCCCCCCCCCCCC(=O)OCC(CC)CCCC (centres undefined)	inactive	
CCN(CC)CCOC(=O)c1ccc(N)cc1	inactive	
CSc1nc(NC2CC2)nc(NC(C)(C)C)n1		10 µM (active)
Cc1ccc(S)cc1	inactive	
c1ccc(CCCc2ccccn2)cc1	inactive	
CC(C)C[C@H]1C(=O)N2CCC[C@H]2[C@]2(O)O[C@](NC(=O)[C@@H]3C=C4c5cccc6[nH]c(Br)c(c56)C[C@H]4N(C)C3)(C(C)C)C(=O)N12	inactive	
COc1cc(C(C)(C)C)c(O)c(C(C)(C)C)c1	inactive	
O=C1c2ccccc2C(=O)N1SC1CCCCC1	inactive	
BrC1CCC(Br)C(Br)CCC(Br)C(Br)CCC1Br (centres undefined)	inactive	
CCCCCCCCC	inactive	
CC(C)=CCCC(C)=CCCC(C)=CCO	inactive	
CCN(CC)c1ccc2c(-c3ccccc3C(=O)O)c3ccc(=[N+](CC)CC)cc-3oc2c1	inactive	
CCCCCCCCCCCCCOS(=O)(=O)O	inactive	
Cc1ccc(O)c(C(C)(C)C)c1	inactive	
c1ccc2[nH]ccc2c1	inactive	
O=c1cc(-c2ccccc2)oc2cc(O)cc(O)c12	inactive	

test system: not listed separately; assay: CPHEA_Stoker_NIS_Cytotoxicity: Cytotoxicity Assessment for CPHEA's Radioactive Iodide Uptake (RAIU) Assay for Sodium/Iodide Symporter (NIS) Inhibition, Stoker and Laws Labs (AID 2283897);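 for AC50: active means loss of ATP signal versus DMSO meaning cytotoxicity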
Procedure, shortened: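 CellTiter-Glo ATP luminescence gauged viability in HEK293T cells expressing human NIS after 2 h chemical exposure. Concentrations ran 0.001–100 uM in 0.5% DMSO; DMSO served as baseline for the loss-of-signal fit.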

Compound	outcome	AC50
CCCCCCCCCCCCCCCCCC(=O)OCC(CC)CCCC (centres undefined)	inactive	
O=C(Oc1ccccc1)c1ccc(O)cc1	inactive	
CCN(CC)CCOC(=O)c1ccc(N)cc1	inactive	
CSc1nc(NC2CC2)nc(NC(C)(C)C)n1	inactive	
Cc1ccc(S)cc1	inactive	
c1ccc(CCCc2ccccn2)cc1	inactive	
CC(C)C[C@H]1C(=O)N2CCC[C@H]2[C@]2(O)O[C@](NC(=O)[C@@H]3C=C4c5cccc6[nH]c(Br)c(c56)C[C@H]4N(C)C3)(C(C)C)C(=O)N12	inactive	
CC(C)=CCC[C@](C)(O)[C@@H]1CC=C(C)CC1	inactive	
COc1cc(C(C)(C)C)c(O)c(C(C)(C)C)c1	inactive	
O=C1c2ccccc2C(=O)N1SC1CCCCC1		79.4 µM (active)
BrC1CCC(Br)C(Br)CCC(Br)C(Br)CCC1Br (centres undefined)	inactive	
CCCCCCCCC	inactive	
CC(C)=CCCC(C)=CCCC(C)=CCO	inactive	
CCN(CC)c1ccc2c(-c3ccccc3C(=O)O)c3ccc(=[N+](CC)CC)cc-3oc2c1		13.3 µM (active)
CCCCCCCCCCCCCOS(=O)(=O)O	inactive	
Cc1ccc(O)c(C(C)(C)C)c1	inactive	
O=c1cc(-c2ccccc2)oc2cc(O)cc(O)c12	inactive	
